A selection: hits, their analogues and other compounds. The true share with any hit is near 1.6%.
KCNQ2 block: inhibitors of rat KCNQ2 potassium channel; O88943; CHO-K1 KCNQ2, FluxOR thallium flux, 20 min; active compounds read low; B-score at 10 µM; hit rate 1.1% among 310,000;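 active = fluorescence ratio B-score at most minus 3 library SDs, with starting brightness B-score within 2 library SDs, cut at about -5.5 in these data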
Target sequence (O88943 whole entry, looked up): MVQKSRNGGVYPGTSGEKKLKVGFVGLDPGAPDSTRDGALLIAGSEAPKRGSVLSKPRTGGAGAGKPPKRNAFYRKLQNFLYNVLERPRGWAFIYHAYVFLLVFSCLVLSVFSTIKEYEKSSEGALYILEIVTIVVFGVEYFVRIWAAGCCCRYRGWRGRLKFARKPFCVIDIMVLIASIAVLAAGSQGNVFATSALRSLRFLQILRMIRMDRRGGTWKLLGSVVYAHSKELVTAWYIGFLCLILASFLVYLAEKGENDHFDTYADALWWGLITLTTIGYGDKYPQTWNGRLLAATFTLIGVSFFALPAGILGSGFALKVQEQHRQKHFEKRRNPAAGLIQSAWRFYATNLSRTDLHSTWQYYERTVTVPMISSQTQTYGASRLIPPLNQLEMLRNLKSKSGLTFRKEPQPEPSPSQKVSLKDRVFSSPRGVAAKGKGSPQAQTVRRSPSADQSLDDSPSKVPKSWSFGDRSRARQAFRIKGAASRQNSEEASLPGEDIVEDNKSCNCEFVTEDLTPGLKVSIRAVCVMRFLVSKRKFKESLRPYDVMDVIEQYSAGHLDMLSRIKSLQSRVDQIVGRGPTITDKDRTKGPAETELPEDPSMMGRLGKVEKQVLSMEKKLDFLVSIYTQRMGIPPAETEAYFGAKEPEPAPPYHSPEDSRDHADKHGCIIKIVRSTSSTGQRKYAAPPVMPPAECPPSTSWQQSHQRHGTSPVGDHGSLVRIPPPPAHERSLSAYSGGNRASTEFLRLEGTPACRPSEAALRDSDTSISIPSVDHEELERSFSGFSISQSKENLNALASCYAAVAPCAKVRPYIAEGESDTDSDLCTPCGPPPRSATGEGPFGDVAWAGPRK
KCNQ2 pot: potentiators of rat KCNQ2 potassium channel; O88943; CHO-K1 KCNQ2, FluxOR thallium flux fluorescence; active compounds read high; B-score at 10 µM; hit rate 0.54% among 310,000;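 active = fluorescence ratio B-score at least 3 SD of library B-scores, with initial fluorescence B-score within 3 of them, cut at about 5.3 in these data; same plate scores as AID 2156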;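 also: B-score of peak minus minimum over baseline fluorescence ratio after K+ and Tl+ stimulus; positive B-score means potentiation of KCNQ2 with more thallium influx and brighter signal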
Hits are given with their value; i = inactive; nt = not tested or not shown.

SMILES	KCNQ2 block	KCNQ2 pot
CCOC(=O)c1c(-n2c(C)cc(C=O)c2C)sc2c1CCCC2	-6.1	i
CCOc1cc(CNCc2ccccn2)cc(Cl)c1OCC	i	nt
CCN(C(=O)/C=C/c1ccc2c(c1)OCO2)c1ccccc1	-6	i
COc1ccc(C2=NN(C(=O)CSc3nc(=O)n4cccc(C)c4n3)C(c3ccc(C)cc3)C2)cc1 (centres undefined)	-7.41	i
Clc1ccc(CN2CCC(Cc3ccccc3)CC2)cc1	i	nt
Cc1cc(C)nc(N/N=C/c2cc(Br)ccc2O)n1	i	nt
COc1ccc(CCNC(=O)c2ccc(NS(=O)(=O)c3ccc4[nH]c(=O)[nH]c4c3)cc2)cc1	i	nt
O=C(O)c1cnn(-c2nc(-c3cccc(F)c3)cs2)c1C(F)(F)F	i	i
C=CCn1c(O)c(N=NC(=S)Nc2cccc(OC)c2)c2ccccc21	i	11.8
Cc1cc(Cl)ccc1NC(=S)N1CCN(Cc2ccc3c(c2)OCO3)CC1	i	nt
COC(=O)c1c(NC(=O)c2ccc(C)c(S(=O)(=O)Nc3ccccc3C)c2)sc2c1CCCC2	i	nt
COc1ccc(C)cc1NC(=O)C(OC(=O)Cn1cnc2c1c(=O)n(C)c(=O)n2C)c1ccccc1 (centres undefined)	i	i
COc1ccc(S(=O)(=O)N2CCCC(C(=O)N3CCOCC3)C2)cc1Cl (centres undefined)	-5.6	i
CCOC(=O)C1CCN(c2c(C(=O)c3ccccc3)cnc3ccc(CC)cc23)CC1	-7.2	i
CCc1ccc(-c2nc(CN3CCC(C(=O)NCc4ccc(F)cc4)CC3)c(C)o2)cc1	i	nt
COCCn1c(SCC(=O)Nc2ncc(C)s2)nc2sc3c(c2c1=O)CCC3	i	i
O=C(O)c1ccc2c(c1)C1C=CCC1C(c1ccncc1)N2 (centres undefined)	i	i
O=C(Nc1ccccc1)C1=C[C@H](c2ccc(Br)cc2)C[C@H](OCc2ccc(CO)cc2)O1	i	nt
C=CCc1cc(/C=C2/NC(=O)N(CC(=O)OC)C2=O)cc(OC)c1O	i	i
CC(CCc1ccccc1)NC(=O)COC(=O)c1ccc(NC(=O)CC#N)cc1 (centres undefined)	i	i
CC(=O)c1cc2c(cc1NC(=O)CN1Cc3ccccc3C1=O)OCO2	i	nt
O=C(c1noc2c1CSc1ccccc1-2)N1CCN(c2ccc(Cl)cc2)CC1	-7	i
N#Cc1ccc(-c2nc3ccccc3c(=O)n2O)cc1	i	i
COc1cc(C(F)(F)F)ccc1C(=O)NCCc1ccco1	i	i
CC1CCCN(C(=O)c2ccc([N+](=O)[O-])o2)C1 (centres undefined)	i	nt
SMILES	KCNQ2 block	KCNQ2 pot
COc1ccc(C)cc1NC(=O)C(Sc1nncn1C)c1ccccc1 (centres undefined)	i	nt
Cc1ccc(S(=O)(=O)N2CCN(CC(=O)NC3CCCc4ccccc43)CC2)cc1C (centres undefined)	-7	i
Cc1ccccc1C(=O)N(C)Cc1ccccc1	i	nt
CO/N=C/C(=N\Nc1cc(OC)cc(OC)c1)C(=O)c1ccccc1	-5.8	i
O=C(O)c1ccc(COc2c(F)c(F)c(F)c(F)c2F)o1	i	i
CCc1ccc(NC(=O)COc2ccc(F)cc2C(=O)c2cnn(-c3ccccc3)c2)cc1	i	nt
Cc1oc(S(=O)(=O)N2CCOCC2)cc1C(=O)Nc1ccc(Cl)cc1	i	i
Oc1ccc(N=Nc2ccc(Br)cc2)c(O)c1	i	i
Cc1cccc(OCC(=O)N(Cc2ccc(F)cc2)C2CCS(=O)(=O)C2)c1C (centres undefined)	i	nt
Cc1cc2nnc(SCC(=O)NCc3ccco3)n2c2ccccc12	i	8.71
Cc1nc2c(C(=O)NCCc3ccccc3Cl)c[nH]n2c(=O)c1Cl	i	7.2
CCCOc1ccc(CSC(=N)N)cc1C(=O)OC	i	i
Cc1ccc(-c2nc3cccnc3s2)cc1NS(=O)(=O)c1ccc2c(c1)CCCC2	-5.98	i
CC(=O)Nc1ccc(NC(=O)C2CC(=O)N(c3ccccc3Cl)C2)cc1 (centres undefined)	i	21
COCCCn1c2nc3ccccc3nc2c2c(=O)n(CC3CCCO3)cnc21 (centres undefined)	i	i
CCN(c1ccccc1)S(=O)(=O)c1cc(C(=O)Nc2ccccc2Cl)ccc1F	-6.01	i
Cc1ccc(Cn2ncc3c(N4CCN(Cc5ccc(Cl)cc5)CC4)ncnc32)cc1	i	nt
C/C(=C\C(=S)Nc1ccccc1)Nc1ccc2ccccc2c1	-6.3	i
Cc1oc(-c2ccccc2)nc1Cn1cccc1C1=NC(c2ccccc2)CO1 (centres undefined)	-6	i
CN(Cc1nc(-c2ccc(Cl)cc2)no1)C(=O)c1ccc2c(c1)OCO2	i	nt
Oc1c(CN2CCOCC2)cc(-c2ccccc2)cc1CN1CCOCC1	i	nt
Cc1ccc(Cl)cc1N1CCN(S(=O)(=O)c2c(C)[nH]c(C)c2C(=O)N2CCCCC2)CC1	-7.2	i

Compound activity deposited in PubChem by Johns Hopkins Ion Channel Center.
